GPT2 inh: inhibitors of human GPT2 alanine aminotransferase. Recombinant GPT2, coupled pyruvate oxidase/HRP Amplex Red fluorescence. Q8TD30. 0.25% of 100,000 active. Potency, µM (series often up to 57.7 µM), actives largely listed as inhibitors. AID 1671188; note: nearly all actives have a fitted effect of over 60% in size
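Inhibition is scored from Amplex Red fluorescence generated when pyruvate oxidase and HRP act on pyruvate released by GPT2. Reactions contain 10ng/uL enzyme, 250uM a-KG and 2mM L-alanine and run 30 min at room temperature.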
HEK cytotox: cytotoxic compounds in HEK 293 cells; HEK 293 viability, ATP luminescence (CellTiter-Glo), 48-72 h; Potency, µM (series often up to 115 µM), most hits filed as inhibitors; 6.6% of 94,000 active; AID 1345083; note: nearly all actives have a fitted effect of over 60% in size
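Viability of HEK 293 cells, plated at 250 cells/well, was judged by cellular ATP after compound treatment for 48 or 72 hr. Luminescence was imaged 10 min after CellTiter-Glo addition at room temperature.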
FLuc inh-1: inhibitors of firefly (Photinus pyralis) luciferase. Potency, µM (doses to about 115 µM), usual class: inhibitors. purified P. pyralis luciferase, luminescence, biochemical. AID 1347043. 2.5% of 76,000 active. P08659; note: nearly all actives have a fitted effect of over 65% in size
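Luminescence read by CCD imager after adding enzyme (10nM final) to wells holding compound, titrated in qHTS. Substrates 10uM each D-luciferin and ATP; buffer 50mM Tris acetate pH 7.5, 10mM Mg acetate, Tween-20, BSA.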
NIH3T3 tox: cytotoxic compounds in NIH 3T3 cells. 4.3% of 94,000 active. Potency, µM (series often up to 96.7 µM), most hits filed as inhibitors. NIH 3T3 viability, CellTiter-Glo ATP luminescence, 48-72 h; note: nearly all actives have a fitted effect of over 55% in size
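Cells were seeded at 400 per well, treated with pin-transferred compound, and kept 48 or 72 hr at 37 °C before CellTiter-Glo addition and luminescence imaging of cellular ATP.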
NPR1 antag: human Npr1 receptor antagonism; P16066; HEK293 hNpr1 GloSensor cGMP, ANP-stimulated luminescence; Potency, µM (titrated, usually from 46.3 µM), most hits filed as inhibitors; 1.6% of 76,000 active; calls by dose curve; note: nearly all actives have a fitted effect of over 60% in size
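HEK293 cells stably expressing human Npr1 and cGMP GloSensor pGS-40F, loaded 2 h with 2% GloSensor reagent, given compound 30 min at room temperature. Luminescence read before and 20 min after 0.1 nM hNppA.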
FLuc SDR -ATP: stabilizes firefly luciferase without ATP. Purified FLuc-C-HiBiT, Nano-Glo HiBiT luminescence, no ATP. shares compounds with FLuc inh-1. Potency, µM (highest dose often 32.7 µM), hits mostly activators. 7.8% of 1,300 active; note: nearly all actives have a fitted effect of over 55% in size
FLuc SDR ATP: stabilizes firefly luciferase with ATP present. shares compounds with FLuc inh-1. purified FLuc-C-HiBiT + ATP, HiBiT complementation luminescence. Potency, µM (highest dose often 32.7 µM), usual class: activators. 8.7% of 1,300 active;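 note: signal reports ligand binding via conformational change of the enzyme rather than luciferase catalysis; nearly all actives have a fitted effect of over 55% in size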
FLuc inh-2: firefly luciferase enzyme inhibition; shares compounds with FLuc inh-1; purified FLuc-C-HiBiT enzyme, luciferin luminescence; Potency, µM (titrated, usually from 32.7 µM), hits mostly inhibitors; 42% of 1,300 active; note: nearly all actives have a fitted effect of over 70% in size
Npr1 antag conf: confirmation of human Npr1 natriuretic peptide receptor antagonists | shares compounds with NPR1 antag | HEK293 hNpr1 cGMP GloSensor luminescence, ANP-stimulated | Potency, µM (titrated, usually from 57.6 µM), hits mostly inhibitors | 76% of 1,400 active | AID 1347044; calls by dose curve; note: nearly all actives have a fitted effect of over 70% in size
NPR2 antag: selectivity test of Npr1 antagonists against human Npr2; Potency, µM (titrated, usually from 57.6 µM), usual class: inhibitors; HEK293 hNpr2 GloSensor cGMP luminescence, CNP-stimulated; 67% of 1,400 active; shares compounds with NPR1 antag; AID 1347046; calls by dose curve; note: nearly all actives have a fitted effect of over 70% in size
Target sequence (P20594 whole entry, looked up): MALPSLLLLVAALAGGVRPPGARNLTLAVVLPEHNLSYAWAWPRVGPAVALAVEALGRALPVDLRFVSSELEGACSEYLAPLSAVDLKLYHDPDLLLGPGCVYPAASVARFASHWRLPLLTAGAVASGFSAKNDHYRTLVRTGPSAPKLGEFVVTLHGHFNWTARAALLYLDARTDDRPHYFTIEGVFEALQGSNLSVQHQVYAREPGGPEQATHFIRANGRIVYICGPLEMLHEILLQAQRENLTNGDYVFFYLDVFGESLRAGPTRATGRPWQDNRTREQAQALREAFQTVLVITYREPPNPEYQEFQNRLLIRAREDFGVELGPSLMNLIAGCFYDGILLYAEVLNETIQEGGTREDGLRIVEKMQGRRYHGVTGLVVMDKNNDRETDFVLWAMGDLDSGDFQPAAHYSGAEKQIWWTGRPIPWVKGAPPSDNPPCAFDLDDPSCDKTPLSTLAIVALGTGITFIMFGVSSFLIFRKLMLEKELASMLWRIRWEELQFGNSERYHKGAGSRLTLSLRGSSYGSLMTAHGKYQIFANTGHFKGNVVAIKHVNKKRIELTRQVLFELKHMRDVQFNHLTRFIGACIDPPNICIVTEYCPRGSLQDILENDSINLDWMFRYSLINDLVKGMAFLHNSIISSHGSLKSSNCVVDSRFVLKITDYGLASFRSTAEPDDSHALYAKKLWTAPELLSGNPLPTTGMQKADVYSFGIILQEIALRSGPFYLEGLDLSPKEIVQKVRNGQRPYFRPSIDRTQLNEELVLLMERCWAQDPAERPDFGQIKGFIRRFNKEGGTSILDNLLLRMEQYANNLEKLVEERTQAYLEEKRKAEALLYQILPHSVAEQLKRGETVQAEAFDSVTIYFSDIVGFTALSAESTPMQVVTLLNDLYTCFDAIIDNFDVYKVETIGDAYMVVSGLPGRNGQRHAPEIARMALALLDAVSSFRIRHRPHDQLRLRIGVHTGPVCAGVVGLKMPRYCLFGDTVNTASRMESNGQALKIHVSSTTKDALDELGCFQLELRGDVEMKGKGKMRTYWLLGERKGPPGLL
FLuc counter: FLuc enzyme inhibition, Npr1 counter-screen. Potency, µM (doses to about 57.6 µM), most hits filed as inhibitors. purified FLuc enzyme, luminescence, Km substrate. shares compounds with NPR1 antag. 0.7% of 1,400 active. AID 1347047
GloSensor ctrl: reduces cGMP signal in GloSensor control cells | shares compounds with NPR1 antag | HEK293 GloSensor cGMP, SNP-stimulated, luminescence | Potency, µM (titrated, usually from 57.6 µM), usual class: inhibitors | 69% of 1,400 active; calls by dose curve; note: nearly all actives have a fitted effect of over 70% in size
Hits are given with their value; – = inactive; ? = inconclusive; · = no result given; [ ] = remark or other dose. Shown are actives, neighbours in structure and some others; about 10% of the full set was active somewhere. Unless noted, calls come from the whole dose curve; as a rule, active = well fitted curve in the direction sought with a large enough effect; inconclusive = small, poorly fitted or top-dose-only effect, or another doubt; inactive = no such curve, though single readings can be large; an effect the other way counts as inactive or inconclusive.

SMILES | GPT2 inh | HEK cytotox | FLuc inh-1 | NIH3T3 tox | NPR1 antag | Npr1 antag conf | NPR2 antag | FLuc counter | GloSensor ctrl | others
CC(C)(C)CC(=O)Nc1nc2c(s1)C[C@@H]1[C@](C)(CO)[C@H](O)CC[C@@]1(C)[C@@H]2CC(=O)O | – | – | – | – | – | · | · | · | ·
COc1ccc(C(=O)N2CCC(Cc3nc(-c4ccc(F)cc4)no3)CC2)cc1F | ? | ? | – | ? | 1.1µM | 1.1µM | 1.7µM | – | 1.1µM
Cc1nn2c(c1-c1ccccc1[S+](C)(=O)[O-])N(C(=O)c1ccccc1)CCC2 | – | – | – | ? | – | · | · | · | ·
CCNc1nccc(N2CCC(CC(=O)N(CC)CC)CC2)n1 | – | ? | – | ? | – | · | · | · | ·
CC1=C[C@@H](CN2CCOCC2)[C@H](C(C)C)C[C@H]1Cc1nnc(C)o1 | – | ? | – | – | – | · | · | · | ·
F[C@@H]1CN(Cc2cccnc2)C[C@@H]1OCc1nc2ccc(C(F)(F)F)cc2[nH]1 | – | ? | – | – | – | · | · | · | ·
CC1=C[C@@H](CN2CCN(c3ncccn3)CC2)[C@H](C(C)C)C[C@H]1Cc1nnc(-c2ccccc2F)o1 | – | 32µM | – | 40µM | – | ? | ? | – | 27µM
O=C([C@@H]1CCCN1c1nccc(Nc2ccccc2Cl)n1)N1CCCC1 | – | ? | · | ? | · | · | · | · | ·
COc1ccc(-c2noc(CC3CCN(C(=O)c4ccccc4OC)CC3)n2)cc1 | – | ? | – | ? | 10µM | 14µM | 14µM | – | 12µM
C[C@]1(CO)[C@H]2Cc3sc(NC(=O)c4ccc(F)cc4)nc3[C@@H](CC(=O)O)[C@]2(C)CC[C@H]1O | – | – | – | – | – | · | · | · | ·
CCNC(=O)N1CCOc2ccc(CCC(=O)Nc3ccc(C)cc3)cc2C1 | – | ? | – | ? | 11µM | 15µM | 19µM | – | 12µM
CC(=O)N1CCc2c(c3ccccc3n2C)C1 | ? | – | – | – | – | · | · | · | ·
COc1ccc(-c2cc(C[C@@H]3C[C@H](NCc4ccncc4)C3(C)C)no2)cc1 | – | ? | – | ? | 22.4µM | 19.8µM | 28µM | – | 19.8µM
CN1c2cc(C(=O)NCc3ccc(F)cc3Cl)ccc2C(=O)N2CCCCC21 (centres undefined) | – | ? | – | – | – | · | · | · | ·
O=C(Cc1c[nH]c2ncc(-c3ccccc3C(F)(F)F)cc12)N1CCOCC1 | – | ? | – | ? | 2µM | 4.44µM | 8.86µM | – | 3.96µM
O=C(c1cccc(F)c1)N1CCC(Cc2nc(-c3ccccc3)no2)CC1 | – | ? | – | ? | 6.31µM | 6.85µM | 9.68µM | – | 6.85µM
O=C(C1CCCN1C(=O)Nc1ccccc1)N1CCC(N2Cc3cccn3C2=O)CC1 (centres undefined) | – | – | · | – | · | · | · | · | ·
O=C(Nc1cccnc1)c1cc(-c2ccc(Cl)cc2)on1 | · | · | · | · | · | · | · | · | · | FLuc SDR -ATP=–;FLuc SDR ATP=–;FLuc inh-2=?
CN1C[C@@H](NC(=O)CC(C)(C)CC(=O)O)C[C@H]1c1nc(-c2ccc3ccccc3c2)no1 | – | – | ? | – | – | · | · | · | ·
COc1ccccc1Nc1ccnc(N2CCN(C(=O)C3CC3)CC2)n1 | – | ? | · | ? | · | · | · | · | ·
Cc1nc(N2CCC(NC(=O)C3CCCCC3)CC2)cc(C(F)(F)F)n1 | – | ? | – | – | – | · | · | · | ·
O=C(NCc1ccc(Cl)cc1)C1CCN(c2cc(C(F)(F)F)ncn2)CC1 | – | ? | – | ? | 11µM | 19µM | 19µM | – | 15µM
O=C1NC2(CCN(Cc3ccccc3C(F)(F)F)C2)Oc2ccccc21 (centres undefined) | – | – | – | – | – | · | · | · | ·
Cc1nn(Cc2ccccc2)c(C)c1[C@@H]1C=C[C@@H](NC(=O)c2ccc3c(c2)OCO3)C1 | – | 28µM | – | ? | 32µM | 35µM | 35µM | – | 35µM
COc1ccc(C(=O)Nc2cc(C)c(O)c(-c3nc4ccccc4s3)c2)cc1OC | · | · | · | · | · | · | · | · | · | FLuc SDR -ATP=–;FLuc SDR ATP=–;FLuc inh-2=?
SMILES | GPT2 inh | HEK cytotox | FLuc inh-1 | NIH3T3 tox | NPR1 antag | Npr1 antag conf | NPR2 antag | FLuc counter | GloSensor ctrl | others
Cn1nccc1C(=O)N1CCC(N2CC3(CCCCC3)C2c2ccncc2)CC1 (centres undefined) | – | – | · | – | · | · | · | · | ·
O=C(c1ccc(-c2ncc3cnc(-c4ccccc4)cn23)cc1)N1CCS(=O)(=O)CC1 | – | – | – | ? | – | · | · | · | ·
COc1ccc(CNC(=O)c2ccc(Cn3ccn4nc5c(c4c3=O)CCCC5)cc2)cc1OC | – | 22µM | – | ? | 11µM | 27µM | 24µM | – | 24µM
Cc1ccc(-c2cccc(CN3CCCC(N[S+](=O)([O-])c4ccccc4)C3)c2)cc1Cl (centres undefined) | – | – | · | – | · | · | · | · | ·
COc1cc(NC(=O)Nc2cccc(-c3ccc(N4CCOCC4)nn3)c2)cc(OC)c1 | – | ? | 0.708µM | 31.6µM | ? | · | · | · | · | FLuc SDR -ATP=?;FLuc SDR ATP=?;FLuc inh-2=1.76µM
COc1cccc(-c2ccccc2NC(=O)C2CCN(Cc3cc(OC)ccc3O)CC2)c1 | ? | 18µM | – | ? | ? | 24µM | ? | – | 27µM
COc1ccccc1Nc1ncc2c(n1)CN(C(=O)c1cccc(N(C)C)c1)CCN2 | – | 79µM | – | – | 22µM | 31µM | 35µM | – | 25µM
COc1ccc(CN2C=C(C(=O)OCc3noc(-c4ccc(C)cc4)n3)C(C)=NS2(=O)=O)cc1 | – | – | – | ? | 10µM | 15.3µM | 13.7µM | – | 12.2µM
O=C(c1ccc(Cl)cc1)N1CCNc2cnc(Nc3ccccc3)nc2C1 | – | ? | – | ? | 32µM | 35µM | 35µM | – | 35µM

Compound activity from PubChem BioAssay.
